Reference: PubChem BioAssay
Inconclusive results are not listed. Active and inactive are the calls of the source. Unless noted, no cut-off is given here; in the data, nearly all actives have AC50 up to about 26 µM.

Columns and labels:
[1] = viability loss in pontine glioma line – cell-based, SU-DIPG-XVII, MIPE5.0, CellTiter-Glo, qHTS, dose response (AID 1347060); settings: CellTiter-Glo ATP luminescence;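 for AC50: cells exposed to compound for 48 hours before viability readout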
[2] = viability loss in pontine glioma line – cell-based, SU-DIPG-XIII, MIPE5.0, CellTiter-Glo, qHTS, dose response (AID 1347064; cut-off not given, nearly all actives have AC50 up to about 23 µM;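 for AC50: cells exposed to compound for 48 hours before the viability read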); settings: CellTiter-Glo ATP luminescence
[3] = viability loss in pontine glioma line – cell-based, SU-DIPG-XXV, MIPE5.0, CellTiter-Glo, qHTS, dose response (AID 1347065); settings: CellTiter-Glo ATP luminescence;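 note: cells exposed to compound for 48 hours before ATP readout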
[4] = JHH-DIPG-1 glioma cell viability, MIPE5.0 library, CellTiter-Glo luminescence, qHTS (AID 1347067); settings: JHH-DIPG-1 glioma viability, CellTiter-Glo ATP luminescence;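 note: cells exposed to compound for 48 hours before readout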
[5] = growth inhibition of DIPG cells – cell-based, MIPE5.0 library, qHTS (AID 1347068; cut-off not given, nearly all actives have IC50 up to about 30 µM;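 for IC50: cells exposed to compound for 48 hours before viability readout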); settings: SU-DIPG-XXV viability
[6] = viability loss with induced miR-34 in A549 – imaging, A549 dox-inducible miR-34, nuclei and caspase counts, primary screen (AID 1347080;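 active = compounds whose cell count with miR-34 switched on is under 0.7 times the count with it off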); settings: A549 miR-34 inducible, Hoechst nuclei count, 48 h
[7] = MELAS cybrid and Rieske KO viability enhancers – cell-based, MELAS cybrids, Rieske KO mouse fibroblasts, CellTiter-Glo, primary screen (AID 1508586;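 active = mean z-score across replicates of 1.96 or higher in either the MELAS or the Rieske mutant cell line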;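 note: z relative to plate mean and SD of compound and empty wells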); settings: low glucose
[8] = compounds altering viability of human ES cells (AID 493140; call rule not given here;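 note: cells exposed to compounds for four days before counting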); settings: human embryonic stem cell survival screen; stronger effect = higher value
[9] = P. berghei load reduction in hepatocytes – cell-based, HepG2, luciferase luminescence, HepG2 viability, primary screen (AID 624349; in the data active = parasite load remaining mostly below about 12%, no sharp cut-off; inactive = mostly above about 10%;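 note: 100% = mean of DMSO negative control wells on the same plate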); settings: P. berghei liver stage in HepG2, luciferase luminescence, concentration not given here; parasite load remaining: stronger effect = lower value; viability: measured here: HepG2 viability without parasites
[10] = drug combination growth inhibition, ovarian cancer – cell-based, oncology-focused library, rucaparib conditional, profiling panel (AID 1508598;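 active = normalized viability below 100% at a tested concentration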); settings: patient-derived ovarian cancer cells, CellTiter-Glo viability, 144 h, stronger effect = lower value
[11] = stronger effect = lower value, cell number ratio, induced over uninduced
[12] = measured here: relative caspase fold change +Dox/-Dox
[13] = measured here: total cells with miR-34 induction, stronger effect = lower value
[14] = measured here: total cells without miR-34 induction
[15] = MELAS cybrid survival, CellTiter-Glo 48 h, stronger effect = higher value
[16] = Rieske KO mouse fibroblast survival, CellTiter-Glo 72 h

C[C@H]1CN(C[C@H](Cc2ccccc2)C(=O)NCC(=O)O)CC[C@@]1(C)c1cccc(O)c1
inactive: outcome [1] | outcome [2] | outcome [3] | outcome [4] | outcome [5]

Cc1cc(Oc2ccc3nc(COc4ccc(CC5SC(=O)NC5=O)cc4)n(C)c3c2)cc(C)c1N (centres undefined)
inactive: outcome [1] | outcome [2] | outcome [3] | outcome [4] | outcome [5]

CN(C)Cc1ccc(S(=O)(=O)n2ccc(/C=C/C(=O)NO)c2)cc1
active: AC50 [1] 9.34 µM | AC50 [2] 5.9 µM | AC50 [3] 6.61 µM | AC50 [4] 9.34 µM | IC50 [5] 7.42 µM

CN1CCN(c2ccc(Nc3ncc4cc(C#N)c(=O)n(C5CCCC5)c4n3)cc2)CC1
active: AC50 [1] 3.72 µM | AC50 [2] 8.33 µM | AC50 [3] 5.25 µM | AC50 [4] 10.5 µM | IC50 [5] 4.17 µM

COc1cccc2c1C(=O)c1c(O)c3c(c(O)c1C2=O)C[C@@](O)(/C(CO)=N/NC(=O)CCCCCN1C(=O)C=CC1=O)C[C@@H]3O[C@H]1C[C@H](N)[C@H](O)[C@H](C)O1
active: AC50 [1] 1.05 µM | AC50 [2] 4.68 µM | AC50 [3] 14.8 µM | AC50 [4] 2.95 µM | IC50 [5] 18.6 µM

Cn1cc(-c2ccc(S(=O)(=O)n3ccc(/C=C/C(=O)Nc4ccccc4N)c3)cc2)cn1
active: AC50 [1] 1.48 µM | AC50 [2] 3.32 µM | AC50 [3] 1.32 µM | AC50 [4] 1.86 µM | IC50 [5] 5.9 µM

N#Cc1ccnc(Nc2cc(C3CCN(C4COC4)CC3)cc(N3CCC(F)(F)C3)n2)c1
active: AC50 [1] 2.63 µM | AC50 [2] 5.25 µM | AC50 [3] 1.48 µM | AC50 [4] 5.9 µM | IC50 [5] 11.8 µM

O=C1CC[C@H](N2Cc3c(OCc4ccc(CN5CCOCC5)cc4)cccc3C2=O)C(=O)N1
inactive: outcome [1] | outcome [2] | outcome [3] | outcome [4] | outcome [5]

Nc1nc(Nc2ccc3c(c2)CC[C@@H](N2CCCC2)CC3)nn1-c1cc2c(nn1)-c1ccccc1CCC2
active: AC50 [1] 9.34 µM | AC50 [2] 16.6 µM | AC50 [3] 6.61 µM | AC50 [4] 20.9 µM | IC50 [5] 26.3 µM

C[C@@H]1N=C(N)NC(N(C)C)=N1
inactive: outcome [1] | outcome [2] | outcome [3] | outcome [4] | outcome [5]

CCOc1ccc(-n2c([C@@H](C)N(Cc3cccnc3)C(=O)Cc3ccc(F)c(C(F)(F)F)c3)nc3ncccc3c2=O)cc1
inactive: outcome [1] | outcome [2] | outcome [3] | outcome [4] | outcome [5]

CN1CC[C@@H](NC(=O)Nc2ccc(C#N)cc2)C[C@@H]1c1nc2ccccc2[nH]1
inactive: outcome [1] | outcome [2] | outcome [3] | outcome [4] | outcome [5]

c1ccc2c(-c3cnn4cc(-c5ccc(OCCN6CCOCC6)cc5)cnc34)ccnc2c1
inactive: outcome [5]
active: AC50 [1] 12.9 µM | AC50 [2] 14.4 µM | AC50 [3] 9.1 µM | AC50 [4] 10.2 µM

Cc1ccc(-c2ccc3ncc4c(c3n2)n(C2CCN(C(=O)[C@H](C)O)CC2)c(=O)n4C)cn1
active: AC50 [1] 0.468 µM | AC50 [2] 0.186 µM | AC50 [3] 0.186 µM | AC50 [4] 0.372 µM | IC50 [5] 0.417 µM

CC(C)c1c(-c2ccccc2)nc2c(C#N)c[nH]n2c1=O
inactive: outcome [1] | outcome [2] | outcome [3] | outcome [4] | outcome [5]

COc1cc2c(cc1OCCCN1CCCC1)N=C(N)C21CCC1
inactive: outcome [1] | outcome [2] | outcome [3] | outcome [4] | outcome [5]

CCC(=O)Nc1cccc(Oc2nc(Nc3ccc(N4CCN(C)CC4)cc3OC)ncc2Cl)c1
0.64: z-score [7, 16]
active: AC50 [1] 9.34 µM | AC50 [2] 10.5 µM | AC50 [3] 7.42 µM | AC50 [4] 18.6 µM
4310: cell count [6, 14]
inactive: outcome [5] | fold change [6, 11] 0.756 | z-score [7, 15] -0.403
0.553: fold change [6, 12]
3260: cell count [6, 13]

COc1ccc(S(=O)(=O)N(CCO)c2ccccc2CN(C)C/C=C/c2ccc(Cl)cc2)cc1
inactive: survival [8] 106 | parasite load remaining [9] 32.7%
64.7%: viability [9]
active: AC50 [1] 18.6 µM | AC50 [2] 7.42 µM | AC50 [3] 16.6 µM | AC50 [4] 10.5 µM | IC50 [5] 18.6 µM

CN(C)c1ccc(-c2nc3ncc(Cl)c(N4CCN(CC(=O)Nc5nccs5)CC4)c3[nH]2)cc1
2120: cell count [6, 13]
active: AC50 [1] 2.29 µM | AC50 [2] 7.23 µM | AC50 [3] 3.23 µM | AC50 [4] 2.29 µM | z-score [7, 15] 2.54
inactive: outcome [5] | fold change [6, 11] 1.06
-0.697: z-score [7, 16]
0.825: fold change [6, 12]
2000: cell count [6, 14]

CN1CCC(c2c(O)cc(O)c3c(=O)cc(-c4ccccc4Cl)oc23)C1CO (centres undefined)
1670: cell count [6, 14]
inactive: fold change [6, 11] 0.969 | z-score [7, 15] 0.124
1620: cell count [6, 13]
active: AC50 [1] 0.934 µM | AC50 [2] 1.18 µM | AC50 [3] 1.18 µM | AC50 [4] 1.18 µM | IC50 [5] 1.86 µM
-6.97: z-score [7, 16]
0.481: fold change [6, 12]

C=CC(=O)Nc1cccc(Nc2nc(Nc3ccc(NC4CN(CCF)C4)cc3OC)ncc2C(F)(F)F)c1
0.345: fold change [6, 12]
2000: cell count [6, 14]
1.6: z-score [7, 16]
inactive: fold change [6, 11] 0.964 | z-score [7, 15] 0.32 | viability ([10]; at 0.000305 µM, OCI-C5x cells, with rucaparib 10 µM, 100% = cells with rucaparib alone) 115% | viability ([10]; at 0.000305 µM, OCI-C5x cells, without rucaparib) 107% | viability ([10]; at 0.00122 µM, OCI-C5x cells, with rucaparib 10 µM, 100% = cells with rucaparib alone) 122% | viability ([10]; at 0.00122 µM, OCI-C5x cells, without rucaparib) 120% | viability ([10]; at 0.00488 µM, OCI-C5x cells, with rucaparib 10 µM, 100% = cells with rucaparib alone) 123% | viability ([10]; at 0.00488 µM, OCI-C5x cells, without rucaparib) 114% | viability ([10]; at 0.0195 µM, OCI-C5x cells, with rucaparib 10 µM, 100% = cells with rucaparib alone) 118% | viability ([10]; at 0.0195 µM, OCI-C5x cells, without rucaparib) 108% | viability ([10]; at 0.0195 µM, OCI-P5x cells, without rucaparib) 103% | viability ([10]; at 0.0781 µM, OCI-C5x cells, with rucaparib 10 µM, 100% = cells with rucaparib alone) 102% | viability ([10]; at 0.0781 µM, OCI-C5x cells, without rucaparib) 115% | viability ([10]; at 0.0781 µM, OCI-P5x cells, with rucaparib 20 µM, 100% = cells with rucaparib alone) 103% | viability ([10]; at 0.313 µM, OCI-C5x cells, with rucaparib 10 µM, 100% = cells with rucaparib alone) 132% | viability ([10]; at 0.313 µM, OCI-C5x cells, without rucaparib) 127% | viability ([10]; at 0.313 µM, OCI-P5x cells, with rucaparib 20 µM, 100% = cells with rucaparib alone) 106% | viability ([10]; at 0.313 µM, OCI-P5x cells, without rucaparib) 104% | viability ([10]; at 1.25 µM, OCI-C5x cells, with rucaparib 10 µM, 100% = cells with rucaparib alone) 119% | viability ([10]; at 1.25 µM, OCI-C5x cells, without rucaparib) 126%
1930: cell count [6, 13]
active: AC50 [1] 1.48 µM | AC50 [2] 2.35 µM | AC50 [3] 1.32 µM | AC50 [4] 2.63 µM | IC50 [5] 0.833 µM | viability ([10]; at 0.000305 µM, OCI-P5x cells, with rucaparib 20 µM, 100% = cells with rucaparib alone) 98.4% | viability ([10]; at 0.000305 µM, OCI-P5x cells, without rucaparib) 92.9% | viability ([10]; at 0.00122 µM, OCI-P5x cells, with rucaparib 20 µM, 100% = cells with rucaparib alone) 99.4% | viability ([10]; at 0.00122 µM, OCI-P5x cells, without rucaparib) 89.9% | viability ([10]; at 0.00488 µM, OCI-P5x cells, with rucaparib 20 µM, 100% = cells with rucaparib alone) 96.9% | viability ([10]; at 0.00488 µM, OCI-P5x cells, without rucaparib) 94.8% | viability ([10]; at 0.0195 µM, OCI-P5x cells, with rucaparib 20 µM, 100% = cells with rucaparib alone) 98.4% | viability ([10]; at 0.0781 µM, OCI-P5x cells, without rucaparib) 98.1% | viability ([10]; at 1.25 µM, OCI-P5x cells, with rucaparib 20 µM, 100% = cells with rucaparib alone) 83.8% | viability ([10]; at 1.25 µM, OCI-P5x cells, without rucaparib) 83.2% | viability ([10]; at 5 µM, OCI-C5x cells, with rucaparib 10 µM, 100% = cells with rucaparib alone) 19.5% | viability ([10]; at 5 µM, OCI-C5x cells, without rucaparib) 94.4% | viability ([10]; at 5 µM, OCI-P5x cells, with rucaparib 20 µM, 100% = cells with rucaparib alone) 13.3% | viability ([10]; at 5 µM, OCI-P5x cells, without rucaparib) 20%
